Inconclusive results are not listed. Active and inactive are the calls of the source. Calls come from the whole dose curve; as a rule, active = well fitted curve in the direction sought with a large enough effect in the signal ratio in the repeat runs (not every such curve was filed as active); inconclusive = weak or mixed curves, or a change in a side signal; inactive = no such curve, though single readings can be large or run the other way; the % refers to the signal ratio.
Test: qHTS assay to identify small molecule agonists of the NFkB signaling pathway (AID 1159509)
Details: NFkB-bla ME-180 cells, beta-lactamase FRET ratio, 5 h; series mostly up to 61 µM
Description: National Center for Advancing Translational Sciences [NCATS]
NIH Chemical Genomics Center [NCGC]
U.S. Environmental Protection Agency [EPA]
National Institutes of Environmental Health Sciences [NIEHS]
National Toxicology Program [NTP]
U.S. Food and Drug Administration [FDA]
Transcription factors and their stimulated target gene expression play pivotal roles across many cellular processes including responses to environmental stimuli. Proper regulation of associated pathways is critical to maintain cell health and function. Constitutive activation of transcription factor pathways has been implicated in tumors as it may block cellular functions such as apoptosis and lead to invasion and metastasis. One important transcription factor that stimulates gene expression in response to cytokines, UV radiation, and other stimuli is nuclear factor-kappa B (NFkB). To measure activation of the NFkB pathway, the CellSensor NFkB-bla ME-180 cell line (Life Technologies, Carlsbad, CA) that stably expresses beta-lactamase reporter gene under the regulation of a NF-kB response element was used. This assay allows measurement of the NFkB pathway activity induced by compounds in a ME-180 cell line. This system quantitates NF-kB activity using a FRET-based assay system where beta-lactamase expression disrupts FRET, allowing for fluorescent measurement of activity. This cell line has been used to screen the Tox21 10K compound library and to identify compounds that induce the NFkB pathway activity.
Tox21 Assay Protocol Summary:
NFkB-bla ME-180 cells were dispensed at 2,000 cells/6 uL of assay medium per well into black wall/clear-bottom 1536-well plates using a Multidrop Combi (ThermoFisher Scientific, Waltham, MA) dispenser. After the assay plates were incubated at 37 C and 5% CO2 for an overnight, 23 nL of compounds dissolved in DMSO, positive controls or DMSO only was transferred to the assay plate by a Pintool station (Kalypsys, San Diego, CA). The assay plates were incubated at 37 C and 5% CO2 for 5 hr. One uL of LiveBLAzer B/G FRET substrate (Life Technologies) was added using a Flying Reagent Dispenser (Aurora Discovery, San Diego, CA) and the plates were incubated at room temperature for 1.5 hr. Fluorescence intensity (405 nm excitation, 460 nm and 530 nm emissions) was measured using an Envision plate reader (PerkinElmer, Shelton, CT).
With `CC(CC(C#N)(c1ccccc1)c1ccccc1)N(C)C` (stereo not given) the outcome was “inactive”.
For `C=CC1CC=CCC1` (stereo not given), the outcome was “inactive”.
With `CC1CN1P(=O)(N1CC1C)N1CC1C` (stereo not given) the outcome was “inactive”.
With `CC(C)CC#N` the outcome was “inactive”.
For `ClCC(Cl)Cl`, the outcome was “inactive”.
In the case of `OC(c1ccccc1)(c1ccccc1)C1CCNCC1`, the outcome is reported as “inactive”.
With `O=C1CN=C(c2ccccc2)c2cc([N+](=O)[O-])ccc2N1` the outcome was “inactive”.
With `N#CCBr` the outcome was “inactive”.
For `CC(C=O)Cc1ccc2c(c1)OCO2` (stereo not given), the outcome was “inactive”.
With `CCN(CC)C(=O)[C@@H]1C=C2c3cccc4[nH]cc(c34)C[C@H]2N(C)C1` the outcome was “inactive”.
With `CNC(=O)Oc1ccc(N(C)C)c(C)c1` the outcome was “inactive”.
For `CCC(=O)c1ccccc1`, the outcome was “inactive”.
With `O=C(O)c1ccc2[nH]cc(CCCCN3CC=C(c4ccccc4)CC3)c2c1` the outcome was “inactive”.
For `c1ccc(N2CCNCC2)cc1`, the outcome was “inactive”.
For `O=C1CN2CCOC2(c2ccccc2Cl)c2cc(Cl)ccc2N1` (stereo not given), the outcome was “inactive”.
For `O=C(N[C@H]1CN2CCC1CC2)c1cc2ccoc2cn1`, the outcome was “inactive”.
In the case of `O=[N+]([O-])c1cccc2cccnc12`, the outcome is reported as “inactive”.
With `CCc1cc2c(s1)-n1c(C)nnc1CN=C2c1ccccc1Cl` the outcome was “inactive”.
In the case of `Clc1cccc(N2CCNCC2)c1`, the outcome is reported as “inactive”.
In the case of `CC(C)CC(N(C)C)C1(c2ccc(Cl)cc2)CCC1` (stereo not given), the outcome is reported as “inactive”.
In the case of `COP(=S)(OC)Oc1c(Cl)cc(C)cc1Cl`, the outcome is reported as “inactive”.
For `CCC1(c2ccccc2)C(=O)NC(=O)NC1=O`, the outcome was “inactive”.
For `O=C(O)C(Br)CBr` (stereo not given), the outcome was “inactive”.
For `CC(=O)[C@H]1CC[C@H]2[C@@H]3CC[C@H]4C[C@H](O)CC[C@]4(C)[C@H]3C(=O)C[C@]12C`, the outcome was “inactive”.
In the case of `BrCCCCCCBr`, the outcome is reported as “inactive”.
With `Nc1n[nH]c(N)n1` the outcome was “inactive”.
With `CC1=C(C(=O)Nc2ccccc2)S(=O)(=O)CCO1` the outcome was “inactive”.
For `c1cc2c(c(N3CCNCC3)c1)OCCO2`, the outcome was “inactive”.
For `COC(=O)COc1ccc(Cl)cc1Cl`, the outcome was “inactive”.
For `Oc1c(Cl)cccc1Cl`, the outcome was “inactive”.
In the case of `Cc1ncc2n1-c1ccc(Cl)cc1C(c1ccccc1F)=NC2`, the outcome is reported as “inactive”.
With `O=[N+]([O-])c1cccc(O)c1` the outcome was “inactive”.
In the case of `Cc1ncc(CNC(=O)N(CCCl)N=O)c(N)n1`, the outcome is reported as “inactive”.
In the case of `CC(C(O)c1ccccc1)N(C)C/C=C/c1ccccc1` (stereo not given), the outcome is reported as “inactive”.
For `OCCBr`, the outcome was “inactive”.
In the case of `c1coc(-c2nc3ccccc3[nH]2)c1`, the outcome is reported as “inactive”.
For `c1cc[c]([Hg][c]2ccccc2)cc1`, the outcome was “inactive”.
In the case of `N#Cc1c(Cl)cccc1Cl`, the outcome is reported as “inactive”.
For `CCOP(=S)(OCC)SCSc1ccc(Cl)cc1`, the outcome was “inactive”.
With `CNC(=O)Oc1c(C(C)(C)C)cc(C)cc1C(C)(C)C` the outcome was “inactive”.

Reference: PubChem BioAssay (Tox21)
